# This excerpt belongs to a sample that is enriched for the strongest signals.
# B1: Epa21 (Candida glabrata) (protein)
# chain: MGSSHHHHHHSSGLVPRGSHMASTPNIESHPQGCSPVDTSGIKPGLKMDLYRFPITPPGTGCWSWDWLTVTPDFPRSGYWKWPKIAEVDGVVGPLHLDSGHPTCDPLTSVLPHGFNYLQSITTTNFTMVLHGYFVPKQSGKYTFEFKADDALLLNLGAGNAFSCCDYNNSQYNQGEYLAYAIWSKNNQTATLYLEKGIYYPIRVFYHNRCCGAYMDVVYYFNDSPIPNRDFSGLLFSIPDSDSCDANI
# Key:
# Assay in all cases: glycan array binding signal (z-score within array); higher = stronger binding
# Conditions in all cases: glycan notation: IUPAC condensed, linker removed
# [1] = molecular target: Fuc(a1-2)Gal(b1-4)Fuc(a1-3)]GlcNAc(b1-2)Man(a1-3)[Fuc(a1-2)Gal(b1-4)[Fuc(a1-3)]GlcNAc(b1-2)Man(a1-6)]Man(b1-4)GlcNAc(b1-4)GlcNAc
# In short: (§1)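 Negative Z-scores can be read as non-binding. The Z-score is calculated within each array and then averaged across arrays of one protein sequence at different concentrations or buffers and across linkers. Arrays, 3228 in all, were curated from the Consortium for Functional Glycomics database and kept only where the protein sequence was available.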
# [2] = molecular target: Fuc(a1-2)Gal(b1-4)GlcNAc(b1-3)[Fuc(a1-2)Gal(b1-4)GlcNAc(b1-6)]GalNAc
# In short: as §1
# [3] = molecular target: Fuc(a1-2)Gal6S(b1-3)GlcNAc6S
# In short: as §1
# [4] = molecular target: Fuc(a1-2)[Gal(a1-3)]Gal(b1-3)GlcNAc(b1-2)Man(a1-3)[Fuc(a1-2)[Gal(a1-3)]Gal(b1-3)GlcNAc(b1-2)Man(a1-6)]Man(b1-4)GlcNAc(b1-4)GlcNAc
# In short: as §1
# [5] = molecular target: Fuc(a1-2)[Gal(a1-3)]Gal(b1-4)GlcNAc(b1-6)GalNAc
# In short: as §1
# [6] = molecular target: Fuc(a1-2)[GalNAc(a1-3)]Gal(b1-4)GlcNAc(b1-6)GalNAc
# In short: as §1
# [7] = molecular target: Fuc(a1-2)[GalNAc(a1-3)]Gal(b1-4)[Fuc(a1-3)]GlcNAc
# In short: as §1
# [8] = molecular target: Fuc(a1-3)[Gal(b1-4)]GlcNAc(b1-2)Man
# In short: as §1
# [9] = molecular target: Fuc(a1-3)[Gal(b1-4)]GlcNAc(b1-3)Gal(b1-4)[Fuc(a1-3)]GlcNAc
# In short: as §1
# Fuc(b1-3)GlcNAc = molecular target: Fuc(b1-3)GlcNAc
# In short: as §1
# Gal(a1-3)Gal(b1-4)Glc = molecular target: Gal(a1-3)Gal(b1-4)Glc
# In short: as §1
# [10] = molecular target: Gal(a1-3)Gal(b1-4)GlcNAc(b1-3)GalNAc
# In short: as §1
# Gal(a1-3)GalNAc = molecular target: Gal(a1-3)GalNAc
# In short: as §1
# Gal(a1-4)GlcNAc = molecular target: Gal(a1-4)GlcNAc
# In short: as §1
# [11] = molecular target: Gal(b1-3)GlcNAc(b1-3)Gal(b1-4)GlcNAc
# In short: as §1
# [12] = molecular target: Gal(b1-3)GlcNAc(b1-3)Gal(b1-4)[Fuc(a1-3)]GlcNAc(b1-6)[Gal(b1-3)GlcNAc(b1-3)]Gal(b1-4)Glc
# In short: as §1
# [13] = molecular target: Gal(b1-3)GlcNAc(b1-3)GalNAc
# In short: as §1
# [14] = molecular target: Gal(b1-4)GlcNAc(b1-2)Man(a1-3)[Gal(b1-4)GlcNAc(b1-2)Man(a1-6)][GlcNAc(b1-4)]Man(b1-4)GlcNAc(b1-4)[Fuc(a1-6)]GlcNAc
# In short: as §1
# [15] = molecular target: Gal(b1-4)GlcNAc(b1-3)Gal(b1-4)GlcNAc(b1-3)Gal(b1-4)GlcNAc(b1-2)Man(a1-3)[Gal(b1-4)GlcNAc(b1-3)Gal(b1-4)GlcNAc(b1-3)Gal(b1-4)GlcNAc(b1-2)Man(a1-6)]Man(b1-4)GlcNAc(b1-4)GlcNAc
# In short: as §1
# [16] = molecular target: Gal(b1-4)GlcNAc(b1-3)Gal(b1-4)GlcNAc(b1-3)[Gal(b1-4)GlcNAc(b1-3)Gal(b1-4)GlcNAc(b1-6)]GalNAc
# In short: as §1
# [17] = molecular target: Gal(b1-4)GlcNAc(b1-3)Gal(b1-4)GlcNAc(b1-6)[Gal(b1-3)]GalNAc
# In short: as §1
# [18] = molecular target: Gal(b1-4)GlcNAc(b1-3)Gal(b1-4)[Fuc(a1-3)]GlcNAc(b1-3)Gal(b1-4)[Fuc(a1-3)]GlcNAc
# In short: as §1
# [19] = molecular target: Gal(b1-4)GlcNAc(b1-6)GalNAc
# In short: as §1
# Gal6S(b1-4)Glc6S = molecular target: Gal6S(b1-4)Glc6S
# In short: as §1
# Gal6S(b1-4)GlcNAc6S = molecular target: Gal6S(b1-4)GlcNAc6S
# In short: as §1
# [20] = molecular target: GalNAc(b1-4)GlcNAc(b1-2)Man(a1-3)[GalNAc(b1-4)GlcNAc(b1-2)Man(a1-6)]Man(b1-4)GlcNAc(b1-4)GlcNAc
# In short: as §1
# GlcA(b1-3)GlcNAc = molecular target: GlcA(b1-3)GlcNAc
# In short: as §1
# [21] = molecular target: GlcNAc(a1-4)Gal(b1-4)GlcNAc
# In short: as §1
# [22] = molecular target: GlcNAc(b1-2)Gal(b1-3)GalNAc
# In short: as §1
# [23] = molecular target: GlcNAc(b1-6)Gal(b1-4)GlcNAc
# In short: as §1
# [24] = molecular target: Man(a1-2)Man(a1-2)Man(a1-6)[Man(a1-3)]Man
# In short: as §1
# [25] = molecular target: Man(a1-3)[Man(a1-6)]Man(a1-6)[Man(a1-3)]Man
# In short: as §1
# [26] = molecular target: Neu5Ac(a2-3)Gal(b1-3)GlcNAc(b1-3)Gal(b1-3)GlcNAc
# In short: as §1
# [27] = molecular target: Neu5Ac(a2-3)Gal(b1-3)GlcNAc(b1-3)Gal(b1-4)GlcNAc
# In short: as §1
# [28] = molecular target: Neu5Ac(a2-3)Gal(b1-3)[Neu5Ac(a2-6)]GlcNAc(b1-3)[Fuc(a1-3)[Gal(b1-4)]GlcNAc(b1-6)]Gal(b1-4)Glc
# In short: as §1
# [29] = molecular target: Neu5Ac(a2-3)Gal(b1-4)GlcNAc(b1-2)Man
# In short: as §1
# [30] = molecular target: Neu5Ac(a2-3)Gal(b1-4)GlcNAc(b1-3)Gal(b1-4)GlcNAc(b1-3)GalNAc
# In short: as §1
# [31] = molecular target: Neu5Ac(a2-3)Gal(b1-4)GlcNAc(b1-3)[Neu5Ac(a2-3)Gal(b1-4)GlcNAc(b1-6)]GalNAc
# In short: as §1
# [32] = molecular target: Neu5Ac(a2-3)Gal(b1-4)[Fuc(a1-3)]GlcNAc(b1-3)GalNAc
# In short: as §1
# [33] = molecular target: Neu5Ac(a2-6)Gal(b1-4)GlcNAc(b1-2)Man
# In short: as §1
# [34] = molecular target: Neu5Ac(a2-6)Gal(b1-4)GlcNAc(b1-2)Man(a1-3)[Gal(b1-4)GlcNAc(b1-2)Man(a1-6)]Man(b1-4)GlcNAc(b1-4)GlcNAc
# In short: as §1
# [35] = molecular target: Neu5Ac(a2-6)Gal(b1-4)GlcNAc(b1-3)Gal(b1-4)GlcNAc
# In short: as §1
# [36] = molecular target: Neu5Ac(a2-6)Gal(b1-4)GlcNAc(b1-3)Gal(b1-4)GlcNAc(b1-2)Man(a1-3)[Neu5Ac(a2-6)Gal(b1-4)GlcNAc(b1-3)Gal(b1-4)GlcNAc(b1-2)Man(a1-6)]GalNAc
# In short: as §1
# [37] = molecular target: Neu5Ac(a2-6)Gal(b1-4)GlcNAc(b1-3)Gal(b1-4)GlcNAc(b1-3)Gal(b1-4)GlcNAc(b1-2)Man(a1-3)[Neu5Ac(a2-6)Gal(b1-4)GlcNAc(b1-3)Gal(b1-4)GlcNAc(b1-3)Gal(b1-4)GlcNAc(b1-2)Man(a1-6)]GalNAc
# In short: as §1
# [38] = molecular target: Neu5Ac(a2-6)Gal(b1-4)GlcNAc(b1-3)Gal(b1-4)[Fuc(a1-3)]GlcNAc(b1-3)Gal(b1-4)[Fuc(a1-3)]GlcNAc
# In short: as §1
# [39] = molecular target: Neu5Ac9Ac(a2-3)Gal(b1-3)GlcNAc
# In short: as §1
binder,measurement,setting,value
B1,glycan array binding signal (z-score),[1],2.49
same,glycan array binding signal (z-score),[2],-0.296
same,glycan array binding signal (z-score),[3],4.29
same,glycan array binding signal (z-score),[4],-0.507
same,glycan array binding signal (z-score),[5],-0.214
same,glycan array binding signal (z-score),[6],-0.634
same,glycan array binding signal (z-score),[7],-0.093
same,glycan array binding signal (z-score),[8],-0.558
same,glycan array binding signal (z-score),[9],0.064
same,glycan array binding signal (z-score),Fuc(b1-3)GlcNAc,-1.01
same,glycan array binding signal (z-score),Gal(a1-3)Gal(b1-4)Glc,-0.176
same,glycan array binding signal (z-score),[10],1.03
same,glycan array binding signal (z-score),Gal(a1-3)GalNAc,-0.135
same,glycan array binding signal (z-score),Gal(a1-4)GlcNAc,4.26
same,glycan array binding signal (z-score),[11],-0.56
same,glycan array binding signal (z-score),[12],-0.438
same,glycan array binding signal (z-score),[13],-0.317
same,glycan array binding signal (z-score),[14],-0.687
same,glycan array binding signal (z-score),[15],2.55
same,glycan array binding signal (z-score),[16],1.89
same,glycan array binding signal (z-score),[17],2.73
same,glycan array binding signal (z-score),[18],-0.493
same,glycan array binding signal (z-score),[19],-0.047
same,glycan array binding signal (z-score),Gal6S(b1-4)Glc6S,2.89
same,glycan array binding signal (z-score),Gal6S(b1-4)GlcNAc6S,3.19
same,glycan array binding signal (z-score),[20],0.288
same,glycan array binding signal (z-score),GlcA(b1-3)GlcNAc,0.14
same,glycan array binding signal (z-score),[21],-0.35
same,glycan array binding signal (z-score),[22],-0.466
same,glycan array binding signal (z-score),[23],0.013
same,glycan array binding signal (z-score),[24],-0.531
same,glycan array binding signal (z-score),[25],-0.026
same,glycan array binding signal (z-score),[26],-0.487
same,glycan array binding signal (z-score),[27],-0.39
same,glycan array binding signal (z-score),[28],-0.237
same,glycan array binding signal (z-score),[29],2.68
same,glycan array binding signal (z-score),[30],3.03
same,glycan array binding signal (z-score),[31],0.888
same,glycan array binding signal (z-score),[32],1.87
same,glycan array binding signal (z-score),[33],-0.212
same,glycan array binding signal (z-score),[34],-0.438
same,glycan array binding signal (z-score),[35],-0.589
same,glycan array binding signal (z-score),[36],2.55
same,glycan array binding signal (z-score),[37],5.42
same,glycan array binding signal (z-score),[38],-0.189
same,glycan array binding signal (z-score),[39],-0.318
